# Experimental data reported in the OligoGym collection.
# Key:
# Assay in all cases: pooled miR-30 sensor sort-seq; sequence = guide strand
# Settings in all cases: shRNA
# FUT7 = molecular target: FUT7
# FXN = molecular target: FXN
# FZR1 = molecular target: FZR1
# GALE = molecular target: GALE
# GALT = molecular target: GALT
# GALNTL4 = molecular target: GALNTL4
# GALNT9 = molecular target: GALNT9
# Further: reference of the scale not given here.
sequence,measurement,setting,value
AAGATGTCCGAGTCGCGCCGGT,sensor-assay potency score (higher = more potent),FUT7,-0.72
TTCTCCGTAATGTAGTCGCGGT,sensor-assay potency score (higher = more potent),FUT7,-0.562
TTGCTTGTTTGGCGTCTGCTTG,sensor-assay potency score (higher = more potent),FXN,-0.812
TAGGTGGTCTCATCTAGAGAGC,sensor-assay potency score (higher = more potent),FXN,-1.48
TGTTGATCACATAGGTTCCTAG,sensor-assay potency score (higher = more potent),FXN,-0.584
TCAAGGTCCTCATAGACTTGGC,sensor-assay potency score (higher = more potent),FUT7,-0.439
TTGAAGATGCCTCGGAGGTGGC,sensor-assay potency score (higher = more potent),FUT7,-0.867
TGTCCTGTCAGCGTGTTCCAGA,sensor-assay potency score (higher = more potent),FZR1,-0.846
TACTTTGGAAAGCTCTTTCAGA,sensor-assay potency score (higher = more potent),GALE,-0.275
TTCCCGTACACAGTGGCTGAGC,sensor-assay potency score (higher = more potent),GALE,-0.834
TTCACCTCTCCGTTGGCTCGGA,sensor-assay potency score (higher = more potent),GALT,-0.467
TTGATATCATACCATCACCTAC,sensor-assay potency score (higher = more potent),GALNTL4,-1.18
TTGTCATCATCATCCACGGTGG,sensor-assay potency score (higher = more potent),GALNTL4,-0.503
TTGTCAAACAGGAAGGTGCTAT,sensor-assay potency score (higher = more potent),GALT,-0.0645
TGAATTTCCGGACAGTGGCAGA,sensor-assay potency score (higher = more potent),GALT,-0.779
ATACTTGGTCAAGAGCTTCTTC,sensor-assay potency score (higher = more potent),GALT,-0.165
TTGTAGACCCTCATCTCCGGGT,sensor-assay potency score (higher = more potent),GALNT9,-0.631
ATATCTGGCAGGAAACTGCTGG,sensor-assay potency score (higher = more potent),GALT,-0.342
TTTGGACATCTCCACCTCCAGG,sensor-assay potency score (higher = more potent),GALNT9,-1.41
TGATGTGTGACTTAGGTCTTGG,sensor-assay potency score (higher = more potent),GALNT9,0.117
AAAGAGGTTGTCATACTTGGTC,sensor-assay potency score (higher = more potent),GALT,-0.351
TTTGTTTTCAAAGATCTGCACC,sensor-assay potency score (higher = more potent),GALT,-0.471
TTCGACATGGGGATGTTCCAGG,sensor-assay potency score (higher = more potent),GALNT9,-0.845
TTCCTGAGTAGCTCCTGGCGGC,sensor-assay potency score (higher = more potent),GALT,-0.283
AATAGTTTGATATCATACCATC,sensor-assay potency score (higher = more potent),GALNTL4,-1.73
AAGCATTTCGTAGCCAACCATG,sensor-assay potency score (higher = more potent),GALT,-1.22
ATATTCGGTCAGCTTCTCCTTC,sensor-assay potency score (higher = more potent),GALNTL4,-0.121
TTCAGTTCCTCGTTACTGCTGT,sensor-assay potency score (higher = more potent),GALNTL4,0.73
TTGCCCGGAAGGTTGCTGCTGC,sensor-assay potency score (higher = more potent),GALT,-0.354
TTGACGTCCACCAGGCATCGGT,sensor-assay potency score (higher = more potent),GALNTL4,-0.813
TTTCTGATCATCCACTTCTGCC,sensor-assay potency score (higher = more potent),GALNT9,-1.06
TAATTCAGCAAGACTGTTGAAA,sensor-assay potency score (higher = more potent),GALT,0.0574
TATCTGGCAGGAAACTGCTGGC,sensor-assay potency score (higher = more potent),GALT,-0.854
TTTGTCGCTGTCCATGTCCTCC,sensor-assay potency score (higher = more potent),GALNT9,-0.772
TTCCTCCAGCTTCTTGTCGGGC,sensor-assay potency score (higher = more potent),GALNTL4,-1.36
TACTCTTCTATCTCAAAGTTGT,sensor-assay potency score (higher = more potent),GALNTL4,-0.112
TGAGCAAGCATTTCGTAGCCAA,sensor-assay potency score (higher = more potent),GALT,-0.524
ATAGTAGTCAATGTCGTTGTTG,sensor-assay potency score (higher = more potent),GALNT9,-0.487
TATAGGCCTGCTGAGATCGCTC,sensor-assay potency score (higher = more potent),GALT,-0.708
TTTTCAAAGATCTGCACCCAAG,sensor-assay potency score (higher = more potent),GALT,-1.61
TTGCTGTTTCTCACCTCTCCGT,sensor-assay potency score (higher = more potent),GALNT9,-0.669
TTTGTCTTCCTCCAGCTTCTTG,sensor-assay potency score (higher = more potent),GALNTL4,-1.15
